Source: PubChem BioAssay (EPA / NIEHS)
Where “and” joins values, the source holds several entries; their conditions need not be identical. Equal values may be shown once. Inconclusive results are not listed. The source holds several records for some structures; these can differ, active in one and inactive in another. Calls of active or inactive are those of the source. Rule for the calls, unless noted: active = hit-call score of the fitted dose curve at least 0.9, where 1 is the maximum; inactive = score below 0.9.

Experiments:
[1] = ATG_PBREM_CIS: Attagene CIS-FACTORIAL HepG2 Assay for human Phenobarbital-responsive Enhancer Module (PBREM) (AID 2282955); conditions: HepG2 PBREM cis-reporter, Attagene multiplexed transcription; actives raise or lower the signal
Outline: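 Endogenous transcription factor activity was read from reporter transcripts in transiently transfected human HepG2 liver cells after 24 h dosing. RT-PCR products were fluorescently labelled, HpaI-cut and sized by capillary electrophoresis; activity fitted bidirectionally against DMSO baseline.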

[2] = target: Paired box protein Pax-6 (Homo sapiens) (UniProt P26367); assay: ATG_Pax6_CIS: Attagene CIS-FACTORIAL HepG2 Assay for human Paired Box 6 (PAX6) (AID 2282956); conditions: HepG2 CIS-FACTORIAL PAX6 reporter transcription, RNA readout; actives raise or lower the signal
Outline: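 Read-out is reporter transcript level, measured by RT-PCR with fluorescent primer extension and capillary electrophoresis after 24 h dosing of transfected HepG2 cells. Activity in either direction fitted relative to DMSO control.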

[3] = ATG_PXRE_CIS: Attagene CIS-FACTORIAL HepG2 Assay for human Pregnane X Receptor Element (PXRE) (AID 2282957); conditions: HepG2 Attagene CIS-FACTORIAL PXRE reporter, mRNA; actives raise or lower the signal
Outline: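 After a 24 h chemical incubation, total RNA from transfected HepG2 cells was reverse-transcribed and reporter cDNA amplified, FAM-labeled, HpaI-digested and sized by capillary electrophoresis. DMSO served as baseline for bidirectional curve fitting.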

[4] = ATG_PPRE_CIS: Attagene CIS-FACTORIAL HepG2 Assay for human Peroxisome Proliferator-activated Response Element (PPRE) (AID 2282958); conditions: HepG2 PPRE cis-element reporter, Attagene transcription factor profiling; actives raise or lower the signal
Outline: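 Endogenous PPRE-driven transcription is measured in HepG2 cells carrying transfected multi-reporter constructs. Reporter transcripts are quantified by RT-PCR, HpaI digestion and capillary electrophoresis 24 h after dosing. DMSO baseline, bidirectional fit.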

[5] = ATG_RORE_CIS: Attagene CIS-FACTORIAL HepG2 Assay for human RAR-related Orphan Receptor Element (RORE) (AID 2282959); conditions: HepG2 Attagene cis-factorial RORE reporter, mRNA; actives raise or lower the signal
Outline: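 RORE reporter transcripts reflecting endogenous factor activity were read after 24 h compound exposure of transfected HepG2 cells, using reverse transcription, PCR, fluorescent labelling and capillary electrophoresis sizing. Gain or loss fitted against DMSO.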

[6] = ATG_Sox_CIS: Attagene CIS-FACTORIAL HepG2 Assay for human SRY-box transcription factor (SOX) (AID 2282960); conditions: HepG2 Attagene cis-factorial SOX reporter, mRNA; actives raise or lower the signal
Outline: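 Reporter transcripts, measured by RT-PCR and capillary electrophoresis of labelled fragments, report endogenous SOX transcription factor activity. Transiently transfected human HepG2 cells receive chemical for 24 h; changes in either direction are fitted relative to DMSO.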

[7] = target: Transcription factor Sp1 (Homo sapiens) (UniProt P08047); assay: ATG_Sp1_CIS: Attagene CIS-FACTORIAL HepG2 Assay for human Specificity Protein 1 (Sp1) (AID 2282961); conditions: HepG2 Sp1 cis-reporter transcription, actives raise or lower the signal
Outline: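 Read-out is reporter transcript level, measured by RT-PCR and fluorescent capillary electrophoresis after 24 h chemical treatment. System: transiently transfected HepG2 cells reporting endogenous transcription factor activity; gain or loss fitted against DMSO baseline.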

[8] = ATG_SREBP_CIS: Attagene CIS-FACTORIAL HepG2 Assay for human Sterol Regulatory Element Binding (SREBP) (AID 2282962); conditions: HepG2 Attagene cis-factorial SREBP reporter, mRNA; actives raise or lower the signal
Outline: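 Endogenous SREBP activity read as cis-element-driven reporter transcript in transiently transfected HepG2, 24 h post-dosing; quantified via RT-PCR plus capillary electrophoresis of fluorescent fragments. Gain or loss of signal fitted relative to DMSO baseline.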

[9] = target: Signal transducer and activator of transcription 3 (Homo sapiens) (UniProt P40763); assay: ATG_STAT3_CIS: Attagene CIS-FACTORIAL HepG2 Assay for human Signal Transducer and Activator of Transcription 3 (STAT3) (AID 2282963); conditions: HepG2, Attagene cis-factorial STAT3 reporter transcription; actives raise or lower the signal
Outline: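 Cis-factorial format: endogenous transcription factors in HepG2 drive transfected reporter units. After 24 h treatment, reporter RNA was reverse-transcribed, amplified, FAM-labelled and HpaI-digested before CE analysis; activity scored in both directions against DMSO.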

[10] = ATG_TA_CIS: Attagene CIS-FACTORIAL HepG2 Assay for human TA Basal Promoter (AID 2282964); conditions: HepG2 Attagene CIS-factorial TA basal promoter reporter; actives raise or lower the signal
Outline: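 HepG2 cells transiently transfected with multiplexed cis-promoter reporter units, dosed 24 h. Reporter mRNA measured by RT-PCR, 6-FAM labelling, HpaI digestion and capillary electrophoresis; bidirectional fit versus DMSO baseline, serving as background control.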

[11] = ATG_TCF_b_cat_CIS: Attagene CIS-FACTORIAL HepG2 Assay for human T-Cell-Factor with beta-catenin (TCF/b-cat) (AID 2282965); conditions: HepG2 TCF/beta-catenin cis-reporter transcription, actives raise or lower the signal
Outline: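 Endogenous TCF/LEF activity read as reporter transcript level via RT-PCR and capillary electrophoresis fluorescence in transfected HepG2, 24 h exposure; gain or loss of signal fitted against DMSO controls.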

[12] = ATG_TAL_CIS: Attagene CIS-FACTORIAL HepG2 Assay for human TAL Basal Promoter (AID 2282966); conditions: HepG2 Attagene cis-factorial TAL promoter reporter; actives raise or lower the signal;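 note: background control endpoint measuring basal TAL promoter reporter mRNA not a specific factor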
Outline: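 Basal-promoter background-control endpoint from a multiplexed HepG2 reporter panel. Cells were exposed 24 h, then reporter mRNA was read by RT-PCR/CE fluorescence and fitted in both directions relative to DMSO.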

[13] = ATG_TGFb_CIS: Attagene CIS-FACTORIAL HepG2 Assay for human Transforming Growth Factor (TGF) (AID 2282967); conditions: HepG2 Attagene CIS TGFb reporter, mRNA transcription; actives raise or lower the signal
Outline: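 HepG2 cells transiently transfected with cis-promoter-driven multiplexed reporter units; 24 h compound exposure. Reporter mRNA measured by RT-PCR, 6-FAM labeling, HpaI digestion and capillary electrophoresis; bidirectional fit versus DMSO baseline.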

[14] = ATG_VDRE_CIS: Attagene CIS-FACTORIAL HepG2 Assay for human Vitamin D Receptor Element (VDRE) (AID 2282968); conditions: HepG2 VDRE cis-reporter transcription, actives raise or lower the signal
Outline: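 Measures endogenous factor activity through cis-element-driven reporter transcripts in transiently transfected HepG2. Cells are treated 24 h; reporter mRNA is quantified by RT-PCR and capillary electrophoresis; fitting is bidirectional.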

[15] = target: Nuclear receptor subfamily 1 group I member 3 (Homo sapiens) (UniProt Q14994); assay: ATG_CAR_TRANS: Attagene TRANS-FACTORIAL HepG2 Assay for human Constitutive Androstane Receptor (CAR) (AID 2282969; active = hit-call score of the fitted dose curve at least 0.9, where 1 is the maximum;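 note: activators raise reporter mRNA above DMSO so AC50 marks induction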); conditions: HepG2 Attagene TRANS-FACTORIAL CAR reporter
Outline: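 Signal is reporter mRNA induction relative to DMSO, measured 24 h after dosing by RT-PCR with fluorescent primer extension and capillary electrophoresis. Human HepG2 liver cells carried transiently transfected chimeric NR-Gal4/GAL4-UAS reporter constructs.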

[16] = target: X-box-binding protein 1 (Homo sapiens) (UniProt P17861); assay: ATG_Xbp1_CIS: Attagene CIS-FACTORIAL HepG2 Assay for human X-box Binding Protein 1 (XBP1) (AID 2282972); conditions: HepG2 XBP1 cis-element reporter, Attagene multiplex; actives raise or lower the signal
Outline: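 Reporter transcripts were quantified by RT-PCR with fluorescent primer extension and capillary electrophoresis after 24 h chemical exposure. Cells: transiently transfected HepG2 carrying cis-regulated reporter constructs; data fitted bidirectionally relative to DMSO.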

[17] = target: Androgen receptor (Homo sapiens) (UniProt P10275); assay: ATG_AR_TRANS: Attagene TRANS-FACTORIAL HepG2 Assay for human Androgen Receptor (AR) (AID 2282973; active = hit-call score of the fitted dose curve at least 0.9, where 1 is the maximum); conditions: HepG2 Attagene TRANS-FACTORIAL AR reporter transcription
Outline: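 HepG2 cells transiently transfected with AR-Gal4 chimera and GAL4-UAS reporter units; chemical exposure 24 h. Reporter mRNA quantified by RT-PCR with fluorescent labelling and capillary electrophoresis; gain-of-signal fitted against DMSO.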

[18] = ATG_M_19_TRANS: Attagene TRANS-FACTORIAL HepG2 Assay for M19 Transcription Factor (Internal Marker) (AID 2282974; active = hit-call score of the fitted dose curve at least 0.9, where 1 is the maximum); conditions: HepG2 Attagene TRANS-FACTORIAL M19 internal marker reporter
Outline: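 Background-control readout: after 24 h chemical exposure of transfected HepG2 carrying GAL4-driven reporter units, RNA was reverse-transcribed, amplified, fluorescently labeled and sized by capillary electrophoresis; gain-of-signal fit against DMSO.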

[19] = target: Estrogen receptor (Homo sapiens) (UniProt P03372); assay: ATG_ERa_TRANS: Attagene TRANS-FACTORIAL HepG2 Assay for human Estrogen Receptor alpha (ERa) (AID 2282970; active = hit-call score of the fitted dose curve at least 0.9, where 1 is the maximum); conditions: HepG2 Attagene TRANS ERa GAL4 reporter, mRNA
Outline: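 Gal4-fusion ERa transactivation, measured as reporter transcript level in transiently transfected HepG2 cells. Exposure 24 h; RT-PCR plus capillary electrophoresis with fluorescence detection.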

[20] = target: Steroid hormone receptor ERR1 (Homo sapiens) (UniProt P11474); assay: ATG_ERRa_TRANS: Attagene TRANS-FACTORIAL HepG2 Assay for human Estrogen-Related Receptor alpha (ERRa) (AID 2282971; active = hit-call score of the fitted dose curve at least 0.9, where 1 is the maximum); conditions: HepG2 Attagene TRANS reporter, ERRa transactivation
Outline: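 HepG2 cells transiently transfected with GAL4-UAS reporter units and chimeric NR-Gal4 constructs; after 24 hour compound incubation, reporter mRNA quantified by RT-PCR, fluorescent labelling and capillary electrophoresis, gain of signal versus DMSO.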

Measured: AC50

Sequence of Estrogen receptor (Homo sapiens) (P03372 whole entry, looked up, the tested form may be a part): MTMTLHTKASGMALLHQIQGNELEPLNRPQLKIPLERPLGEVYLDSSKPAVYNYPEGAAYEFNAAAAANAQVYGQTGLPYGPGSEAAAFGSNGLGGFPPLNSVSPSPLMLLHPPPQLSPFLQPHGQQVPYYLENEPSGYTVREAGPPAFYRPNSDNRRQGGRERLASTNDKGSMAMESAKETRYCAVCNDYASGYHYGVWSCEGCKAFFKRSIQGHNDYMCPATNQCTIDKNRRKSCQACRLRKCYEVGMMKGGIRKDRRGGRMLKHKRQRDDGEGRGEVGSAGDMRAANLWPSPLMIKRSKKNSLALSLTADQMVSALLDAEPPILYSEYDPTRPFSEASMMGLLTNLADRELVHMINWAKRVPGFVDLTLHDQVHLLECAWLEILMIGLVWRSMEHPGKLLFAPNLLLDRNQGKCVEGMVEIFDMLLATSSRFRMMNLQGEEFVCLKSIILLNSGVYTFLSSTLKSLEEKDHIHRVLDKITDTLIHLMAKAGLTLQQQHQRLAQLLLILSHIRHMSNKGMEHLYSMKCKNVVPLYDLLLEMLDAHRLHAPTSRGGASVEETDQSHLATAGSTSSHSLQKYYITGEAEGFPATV
Sequence of Androgen receptor (Homo sapiens) (P10275 whole entry, looked up, the tested form may be a part): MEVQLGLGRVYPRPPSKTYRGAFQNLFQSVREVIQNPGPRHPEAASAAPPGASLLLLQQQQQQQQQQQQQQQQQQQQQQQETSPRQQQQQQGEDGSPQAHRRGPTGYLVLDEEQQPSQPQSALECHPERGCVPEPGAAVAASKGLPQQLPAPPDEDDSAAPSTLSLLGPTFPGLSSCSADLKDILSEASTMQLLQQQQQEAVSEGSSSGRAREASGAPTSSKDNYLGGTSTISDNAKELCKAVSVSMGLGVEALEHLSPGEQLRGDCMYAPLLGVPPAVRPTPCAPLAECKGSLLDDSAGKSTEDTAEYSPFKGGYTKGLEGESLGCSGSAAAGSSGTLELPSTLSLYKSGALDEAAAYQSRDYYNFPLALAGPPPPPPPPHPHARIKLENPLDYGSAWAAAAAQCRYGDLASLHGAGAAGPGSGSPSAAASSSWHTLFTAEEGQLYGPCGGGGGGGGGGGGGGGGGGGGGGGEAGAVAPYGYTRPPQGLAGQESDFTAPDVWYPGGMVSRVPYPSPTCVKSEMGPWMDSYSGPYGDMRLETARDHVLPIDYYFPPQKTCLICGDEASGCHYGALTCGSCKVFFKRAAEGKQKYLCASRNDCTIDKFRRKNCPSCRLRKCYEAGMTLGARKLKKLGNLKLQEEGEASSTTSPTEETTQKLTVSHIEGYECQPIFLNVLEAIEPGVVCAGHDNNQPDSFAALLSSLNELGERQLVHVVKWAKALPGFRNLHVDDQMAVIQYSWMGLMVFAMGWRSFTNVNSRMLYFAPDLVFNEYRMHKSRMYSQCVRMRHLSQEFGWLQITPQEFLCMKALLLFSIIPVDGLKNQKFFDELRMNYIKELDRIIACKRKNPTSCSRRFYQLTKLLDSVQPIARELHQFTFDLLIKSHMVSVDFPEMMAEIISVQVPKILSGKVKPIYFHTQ
Sequence of Steroid hormone receptor ERR1 (Homo sapiens) (P11474 whole entry, looked up, the tested form may be a part): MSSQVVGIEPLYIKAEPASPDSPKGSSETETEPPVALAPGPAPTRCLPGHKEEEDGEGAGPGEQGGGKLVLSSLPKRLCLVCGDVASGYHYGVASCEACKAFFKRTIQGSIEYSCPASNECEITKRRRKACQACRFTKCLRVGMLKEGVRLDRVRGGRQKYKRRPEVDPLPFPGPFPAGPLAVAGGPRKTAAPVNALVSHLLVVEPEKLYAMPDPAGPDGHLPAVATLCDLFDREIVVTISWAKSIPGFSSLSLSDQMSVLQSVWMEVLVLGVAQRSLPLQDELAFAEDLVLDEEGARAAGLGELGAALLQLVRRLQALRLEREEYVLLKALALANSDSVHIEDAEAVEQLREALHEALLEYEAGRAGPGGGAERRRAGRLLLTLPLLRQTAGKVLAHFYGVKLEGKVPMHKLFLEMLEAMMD
Sequence of Paired box protein Pax-6 (Homo sapiens) (P26367 whole entry, looked up): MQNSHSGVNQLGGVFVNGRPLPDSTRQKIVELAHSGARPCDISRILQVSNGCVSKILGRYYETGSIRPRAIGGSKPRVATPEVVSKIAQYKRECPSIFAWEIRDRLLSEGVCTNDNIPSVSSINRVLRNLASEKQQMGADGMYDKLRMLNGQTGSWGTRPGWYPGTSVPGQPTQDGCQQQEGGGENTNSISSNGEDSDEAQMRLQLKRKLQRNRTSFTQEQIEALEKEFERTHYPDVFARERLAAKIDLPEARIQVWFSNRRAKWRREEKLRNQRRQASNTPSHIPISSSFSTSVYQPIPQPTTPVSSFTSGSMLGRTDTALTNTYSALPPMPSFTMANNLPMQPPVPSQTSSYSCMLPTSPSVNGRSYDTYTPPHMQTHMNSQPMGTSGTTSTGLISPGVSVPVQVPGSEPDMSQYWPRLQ
Sequence of Signal transducer and activator of transcription 3 (Homo sapiens) (P40763 whole entry, looked up): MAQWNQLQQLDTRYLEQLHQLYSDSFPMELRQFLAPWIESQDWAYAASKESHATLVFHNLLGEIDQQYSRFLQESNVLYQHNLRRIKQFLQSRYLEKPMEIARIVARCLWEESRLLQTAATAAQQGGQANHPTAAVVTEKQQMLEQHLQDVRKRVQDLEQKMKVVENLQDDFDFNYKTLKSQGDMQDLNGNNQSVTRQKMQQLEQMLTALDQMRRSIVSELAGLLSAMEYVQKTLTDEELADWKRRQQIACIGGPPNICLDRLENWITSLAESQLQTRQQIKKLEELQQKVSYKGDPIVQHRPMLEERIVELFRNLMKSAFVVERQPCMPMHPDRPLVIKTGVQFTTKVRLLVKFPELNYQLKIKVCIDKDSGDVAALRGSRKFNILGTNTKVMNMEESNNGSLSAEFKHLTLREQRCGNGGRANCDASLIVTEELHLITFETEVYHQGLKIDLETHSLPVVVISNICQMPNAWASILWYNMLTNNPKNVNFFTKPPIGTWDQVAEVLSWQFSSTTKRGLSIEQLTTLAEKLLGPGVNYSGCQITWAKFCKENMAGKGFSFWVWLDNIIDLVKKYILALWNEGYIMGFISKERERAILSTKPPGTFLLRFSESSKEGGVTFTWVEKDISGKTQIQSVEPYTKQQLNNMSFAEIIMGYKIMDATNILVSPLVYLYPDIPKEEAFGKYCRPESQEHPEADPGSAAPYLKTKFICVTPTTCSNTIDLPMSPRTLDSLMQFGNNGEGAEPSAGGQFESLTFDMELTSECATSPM
Sequence of Transcription factor Sp1 (Homo sapiens) (P08047 whole entry, looked up): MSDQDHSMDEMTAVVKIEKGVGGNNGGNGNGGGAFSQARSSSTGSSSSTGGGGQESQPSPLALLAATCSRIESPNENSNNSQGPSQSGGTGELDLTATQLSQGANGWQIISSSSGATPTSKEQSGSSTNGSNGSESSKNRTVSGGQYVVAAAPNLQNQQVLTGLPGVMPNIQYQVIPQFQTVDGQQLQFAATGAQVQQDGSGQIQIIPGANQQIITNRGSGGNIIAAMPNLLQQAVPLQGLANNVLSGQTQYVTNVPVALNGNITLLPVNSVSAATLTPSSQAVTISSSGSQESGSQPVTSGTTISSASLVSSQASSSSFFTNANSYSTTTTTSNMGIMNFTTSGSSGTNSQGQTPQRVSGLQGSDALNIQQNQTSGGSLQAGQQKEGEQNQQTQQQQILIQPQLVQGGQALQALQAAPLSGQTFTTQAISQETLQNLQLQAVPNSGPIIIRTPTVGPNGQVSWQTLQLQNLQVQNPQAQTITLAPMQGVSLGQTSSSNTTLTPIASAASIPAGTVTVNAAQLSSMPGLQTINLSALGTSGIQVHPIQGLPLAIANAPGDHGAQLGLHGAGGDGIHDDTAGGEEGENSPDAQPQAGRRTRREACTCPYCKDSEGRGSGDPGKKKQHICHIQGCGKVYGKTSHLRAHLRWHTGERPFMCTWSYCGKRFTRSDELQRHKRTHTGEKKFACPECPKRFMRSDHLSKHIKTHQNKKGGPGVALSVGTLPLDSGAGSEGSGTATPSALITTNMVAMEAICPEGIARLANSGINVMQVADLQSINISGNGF
Sequence of Nuclear receptor subfamily 1 group I member 3 (Homo sapiens) (Q14994 whole entry, looked up, the tested form may be a part): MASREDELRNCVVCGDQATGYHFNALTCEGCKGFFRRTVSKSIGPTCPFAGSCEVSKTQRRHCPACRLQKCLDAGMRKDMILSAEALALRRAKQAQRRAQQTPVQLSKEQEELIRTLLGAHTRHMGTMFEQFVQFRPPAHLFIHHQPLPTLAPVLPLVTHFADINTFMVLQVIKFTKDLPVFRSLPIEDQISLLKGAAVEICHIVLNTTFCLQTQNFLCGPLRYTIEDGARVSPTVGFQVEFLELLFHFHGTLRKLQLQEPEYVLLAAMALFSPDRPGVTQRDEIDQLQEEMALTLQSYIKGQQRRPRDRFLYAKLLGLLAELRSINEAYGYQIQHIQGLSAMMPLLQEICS
Sequence of X-box-binding protein 1 (Homo sapiens) (P17861 whole entry, looked up): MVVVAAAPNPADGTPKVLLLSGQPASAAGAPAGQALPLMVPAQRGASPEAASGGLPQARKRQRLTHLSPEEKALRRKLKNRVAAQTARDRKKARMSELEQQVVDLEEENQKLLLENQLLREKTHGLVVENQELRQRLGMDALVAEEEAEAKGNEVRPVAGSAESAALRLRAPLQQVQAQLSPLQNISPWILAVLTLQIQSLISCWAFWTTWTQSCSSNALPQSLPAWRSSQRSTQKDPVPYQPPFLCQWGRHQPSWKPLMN

CCCC1COC(Cn2cncn2)(c2ccc(Cl)cc2Cl)O1 (stereo unspecified)
inactive: [1] | [2] | [4] | [5] | [6] | [7] | [8] | [9] | [10] | [11] | [12] | [13] | [14] | [15] | [16] | [17] | [18]
active: [1] 50 µM | [3] 4.09 µM and 85 µM | [8] 15.9 µM | [10] 50 µM | [14] 7.99 µM

COc1nc(NC(C)C)nc(NC(C)C)n1
inactive: [1] | [2] | [3] | [4] | [5] | [7] | [8] | [9] | [10] | [11] | [12] | [13] | [14] | [19] | [20] | [16] | [18]
active: [3] 18.6 µM | [5] 30.5 µM

OC(c1ccc(Cl)cc1)(c1cncnc1)c1ccccc1Cl (stereo unspecified)
active: [3] 2.17 µM | [7] 12.6 µM | [14] 50 µM | [19] 3.2 µM
inactive: [1] | [2] | [3] | [4] | [5] | [7] | [8] | [9] | [10] | [11] | [12] | [13] | [14] | [15] | [19] | [20] | [16] | [18]

COc1nc(C)nc(NC(=O)NS(=O)(=O)c2ccccc2Cl)n1
inactive: [1] | [2] | [3] | [5] | [7] | [8] | [9] | [10] | [11] | [12] | [13] | [14] | [15] | [19] | [16] | [18]
active: [3] 31.3 µM

CO/C=C(/C(=O)OC)c1ccccc1Oc1cc(Oc2ccccc2C#N)ncn1
active: [3] 526 nM [middle of 6 runs] | [8] 32.4 µM [middle of 4 runs]
inactive: [1] | [2] | [4] | [5] | [7] | [8] | [9] | [10] | [11] | [12] | [13] | [15] | [19] | [20] | [16] | [17] | [18]

CNC(=O)ON=CC(C)(C)SC
not listed: [14] | [15] | [17]
inactive: all other assays above
